# Measurements: paper PMC7862700, “An all-to-all approach to the identification of sequence-specific readers for epigenetic DNA modifications on cytosine”
# How the values were obtained:
# Assay in all cases: DAPPL (digital affinity profiling via proximity ligation, sequencing); 10 mM Tris-HCl pH 7.5, 50 mM NaCl, 1 mM DTT, 4% glycerol, room temperature, 30 min; GST-TFs on glutathione beads, 16-mer random dsDNA library, 0.1% formaldehyde crosslink after washing; high values mean tight binding
# Details in all cases: protein: recombinant; tags: N-terminal GST; dsDNA, one strand shown
# [1] = target: T1, FLI1 (Homo sapiens, UniProt Q01543 1-452)
# T1 sequence: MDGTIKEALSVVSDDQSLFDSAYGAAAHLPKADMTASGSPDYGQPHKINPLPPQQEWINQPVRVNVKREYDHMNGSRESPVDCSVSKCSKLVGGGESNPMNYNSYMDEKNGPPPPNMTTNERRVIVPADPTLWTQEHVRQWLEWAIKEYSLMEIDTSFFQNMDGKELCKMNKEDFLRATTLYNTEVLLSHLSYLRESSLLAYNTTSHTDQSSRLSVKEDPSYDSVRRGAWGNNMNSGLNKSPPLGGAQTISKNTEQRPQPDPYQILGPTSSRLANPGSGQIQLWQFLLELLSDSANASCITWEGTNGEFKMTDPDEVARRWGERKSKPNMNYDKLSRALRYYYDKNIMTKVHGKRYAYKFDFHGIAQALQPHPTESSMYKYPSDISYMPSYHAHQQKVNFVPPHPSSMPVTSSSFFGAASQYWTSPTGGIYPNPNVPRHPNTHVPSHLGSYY
# Summary of the method: (§1)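 Yeast served to express human transcription factors as GST fusions, which were then captured on glutathione beads and labelled with DNA barcodes. Pooled with a tag-only sample, they were incubated with 200 nmole of a 16-mer random double-stranded DNA library for 30 min at room temperature in Tris/NaCl/DTT/glycerol buffer, washed, crosslinked with 0.1% formaldehyde, ligated by proximity, amplified by PCR and sequenced. Dividing each hexamer's read frequency for a factor by its frequency for the tag-only sample gives the binding signal.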
# [2] = target: T2, ELK1 (Homo sapiens, UniProt P19419 1-428)
# T2 sequence: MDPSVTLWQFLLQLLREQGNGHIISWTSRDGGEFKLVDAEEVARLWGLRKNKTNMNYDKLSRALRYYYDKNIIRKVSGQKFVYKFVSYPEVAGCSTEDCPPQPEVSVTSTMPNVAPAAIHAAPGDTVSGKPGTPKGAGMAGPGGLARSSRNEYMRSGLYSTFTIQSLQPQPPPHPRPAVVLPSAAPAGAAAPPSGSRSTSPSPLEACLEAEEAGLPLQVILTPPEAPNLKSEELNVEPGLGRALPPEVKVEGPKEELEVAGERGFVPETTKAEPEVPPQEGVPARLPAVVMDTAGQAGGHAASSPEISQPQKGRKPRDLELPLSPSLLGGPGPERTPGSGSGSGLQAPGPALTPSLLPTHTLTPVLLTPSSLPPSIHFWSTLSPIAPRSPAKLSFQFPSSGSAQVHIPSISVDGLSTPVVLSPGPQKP
# Summary of the method: as §1
# [3] = target: T3, GABPA (Homo sapiens, UniProt Q06546 1-454)
# T3 sequence: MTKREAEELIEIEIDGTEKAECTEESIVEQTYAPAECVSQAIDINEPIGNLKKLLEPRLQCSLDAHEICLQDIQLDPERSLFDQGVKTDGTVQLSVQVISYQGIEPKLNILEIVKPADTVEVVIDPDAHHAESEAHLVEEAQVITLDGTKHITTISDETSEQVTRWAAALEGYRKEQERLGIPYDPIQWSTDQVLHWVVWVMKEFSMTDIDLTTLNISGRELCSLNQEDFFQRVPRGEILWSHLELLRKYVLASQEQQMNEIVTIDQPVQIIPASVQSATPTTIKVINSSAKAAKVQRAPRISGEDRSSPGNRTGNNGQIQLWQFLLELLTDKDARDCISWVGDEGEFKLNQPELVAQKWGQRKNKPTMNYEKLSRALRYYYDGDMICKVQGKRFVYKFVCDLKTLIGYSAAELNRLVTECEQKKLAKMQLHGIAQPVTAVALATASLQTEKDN
# Summary of the method: as §1
# [4] = target: T4, ERG (Homo sapiens, UniProt P11308 1-479)
# T4 sequence: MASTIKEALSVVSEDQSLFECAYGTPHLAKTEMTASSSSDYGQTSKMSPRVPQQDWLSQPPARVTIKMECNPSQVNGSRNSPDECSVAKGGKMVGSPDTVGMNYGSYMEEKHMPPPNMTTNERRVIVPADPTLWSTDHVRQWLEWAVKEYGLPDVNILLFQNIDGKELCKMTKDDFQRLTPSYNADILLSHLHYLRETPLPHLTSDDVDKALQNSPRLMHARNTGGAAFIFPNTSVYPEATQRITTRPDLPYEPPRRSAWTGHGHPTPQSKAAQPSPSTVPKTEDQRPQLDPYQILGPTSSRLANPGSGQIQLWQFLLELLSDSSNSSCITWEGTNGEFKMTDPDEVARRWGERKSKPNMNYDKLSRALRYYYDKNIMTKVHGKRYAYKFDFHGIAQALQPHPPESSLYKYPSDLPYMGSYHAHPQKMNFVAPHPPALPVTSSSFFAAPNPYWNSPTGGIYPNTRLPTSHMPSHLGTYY
# Summary of the method: as §1
# [5] = target: ELF1 (Homo sapiens, UniProt P32519 1-619)
# ELF1, sequence (P32519 whole entry): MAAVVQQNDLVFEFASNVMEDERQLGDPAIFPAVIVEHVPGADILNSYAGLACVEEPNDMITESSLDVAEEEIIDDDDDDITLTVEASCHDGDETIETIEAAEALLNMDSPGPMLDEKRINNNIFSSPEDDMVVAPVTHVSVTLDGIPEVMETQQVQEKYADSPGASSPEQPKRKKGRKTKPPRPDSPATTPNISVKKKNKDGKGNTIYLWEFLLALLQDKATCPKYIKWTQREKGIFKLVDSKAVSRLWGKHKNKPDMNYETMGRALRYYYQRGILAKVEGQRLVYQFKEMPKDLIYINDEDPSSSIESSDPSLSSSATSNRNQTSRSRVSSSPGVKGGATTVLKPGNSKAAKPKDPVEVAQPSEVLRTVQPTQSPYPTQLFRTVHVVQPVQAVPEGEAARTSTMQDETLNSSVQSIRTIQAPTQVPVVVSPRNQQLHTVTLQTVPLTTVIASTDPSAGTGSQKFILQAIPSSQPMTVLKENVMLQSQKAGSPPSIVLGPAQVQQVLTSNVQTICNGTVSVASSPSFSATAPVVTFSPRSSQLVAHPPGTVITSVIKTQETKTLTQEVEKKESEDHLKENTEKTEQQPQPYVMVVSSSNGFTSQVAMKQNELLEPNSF
# Summary of the method: as §1
# [6] = target: SPI1 (Homo sapiens, UniProt P17947 1-270)
# Summary of the method: as §1
# [7] = target: SPIB (Homo sapiens, UniProt Q01892 1-262)
# SPIB, sequence (Q01892 whole entry): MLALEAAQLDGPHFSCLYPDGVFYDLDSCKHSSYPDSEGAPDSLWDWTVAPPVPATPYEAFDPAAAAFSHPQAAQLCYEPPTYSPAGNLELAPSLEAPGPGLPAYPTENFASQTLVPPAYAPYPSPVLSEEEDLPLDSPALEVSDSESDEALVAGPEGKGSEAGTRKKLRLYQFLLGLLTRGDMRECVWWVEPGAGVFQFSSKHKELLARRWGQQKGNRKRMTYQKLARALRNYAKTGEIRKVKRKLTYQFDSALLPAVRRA
# Summary of the method: as §1
# [8] = target: T5, ELK3 (Homo sapiens, UniProt P41970 1-407)
# T5 sequence: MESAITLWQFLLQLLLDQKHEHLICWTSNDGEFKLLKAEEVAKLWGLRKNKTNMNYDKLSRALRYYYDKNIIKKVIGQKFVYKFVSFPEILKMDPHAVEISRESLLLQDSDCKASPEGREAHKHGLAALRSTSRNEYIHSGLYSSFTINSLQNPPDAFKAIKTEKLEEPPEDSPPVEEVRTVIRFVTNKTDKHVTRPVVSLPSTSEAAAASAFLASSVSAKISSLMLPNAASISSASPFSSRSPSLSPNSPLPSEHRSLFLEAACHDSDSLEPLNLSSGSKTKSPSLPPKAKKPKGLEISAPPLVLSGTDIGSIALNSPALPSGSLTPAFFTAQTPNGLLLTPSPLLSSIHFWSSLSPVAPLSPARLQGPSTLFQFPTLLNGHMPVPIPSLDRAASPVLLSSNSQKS
# Summary of the method: as §1
# [9] = target: ELF4 (Homo sapiens, UniProt Q99607 1-663)
# ELF4, sequence (Q99607 whole entry): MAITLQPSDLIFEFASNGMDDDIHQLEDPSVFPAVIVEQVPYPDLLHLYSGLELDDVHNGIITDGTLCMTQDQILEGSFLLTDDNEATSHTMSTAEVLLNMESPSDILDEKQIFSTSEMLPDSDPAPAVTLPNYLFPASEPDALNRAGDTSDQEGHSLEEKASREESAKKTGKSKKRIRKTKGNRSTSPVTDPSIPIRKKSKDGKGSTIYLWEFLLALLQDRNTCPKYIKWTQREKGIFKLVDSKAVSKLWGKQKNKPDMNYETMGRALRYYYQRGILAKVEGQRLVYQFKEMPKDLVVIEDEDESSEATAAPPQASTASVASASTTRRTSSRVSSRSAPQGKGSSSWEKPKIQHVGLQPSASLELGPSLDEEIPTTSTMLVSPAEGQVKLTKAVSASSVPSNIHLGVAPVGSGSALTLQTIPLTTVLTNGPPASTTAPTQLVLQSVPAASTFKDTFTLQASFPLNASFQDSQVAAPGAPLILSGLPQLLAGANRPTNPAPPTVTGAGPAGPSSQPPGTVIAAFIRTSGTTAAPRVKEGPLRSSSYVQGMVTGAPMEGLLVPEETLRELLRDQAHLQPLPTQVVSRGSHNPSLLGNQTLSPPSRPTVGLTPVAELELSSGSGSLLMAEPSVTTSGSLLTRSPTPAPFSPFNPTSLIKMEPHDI
# Summary of the method: as §1
# [10] = target: T6, ELK4 (Homo sapiens, UniProt P28324-2 1-405)
# T6 sequence: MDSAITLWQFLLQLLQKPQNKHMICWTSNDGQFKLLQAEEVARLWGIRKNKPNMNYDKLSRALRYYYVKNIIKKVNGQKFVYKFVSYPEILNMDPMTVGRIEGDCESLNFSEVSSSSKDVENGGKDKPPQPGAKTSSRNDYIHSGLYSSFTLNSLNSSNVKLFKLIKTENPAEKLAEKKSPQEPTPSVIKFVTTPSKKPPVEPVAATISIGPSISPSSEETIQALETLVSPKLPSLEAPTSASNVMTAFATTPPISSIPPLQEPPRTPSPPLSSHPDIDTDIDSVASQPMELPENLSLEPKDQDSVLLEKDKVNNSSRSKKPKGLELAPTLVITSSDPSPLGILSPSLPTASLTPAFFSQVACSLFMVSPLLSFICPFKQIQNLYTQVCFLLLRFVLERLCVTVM
# Summary of the method: as §1
# [11] = target: T7, ETV2 (Homo sapiens, UniProt O00321 1-342)
# T7 sequence: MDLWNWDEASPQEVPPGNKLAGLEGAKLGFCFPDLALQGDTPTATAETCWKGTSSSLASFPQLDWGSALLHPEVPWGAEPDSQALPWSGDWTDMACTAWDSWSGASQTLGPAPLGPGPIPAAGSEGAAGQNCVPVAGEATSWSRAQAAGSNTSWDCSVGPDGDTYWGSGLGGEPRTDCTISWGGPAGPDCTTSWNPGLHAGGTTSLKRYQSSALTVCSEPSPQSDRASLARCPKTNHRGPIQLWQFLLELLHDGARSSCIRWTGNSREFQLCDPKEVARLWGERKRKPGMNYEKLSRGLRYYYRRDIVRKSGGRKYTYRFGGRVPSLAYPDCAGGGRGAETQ
# Summary of the method: as §1
# [12] = target: T8, ELF3 (Homo sapiens, UniProt P78545 1-371)
# T8 sequence: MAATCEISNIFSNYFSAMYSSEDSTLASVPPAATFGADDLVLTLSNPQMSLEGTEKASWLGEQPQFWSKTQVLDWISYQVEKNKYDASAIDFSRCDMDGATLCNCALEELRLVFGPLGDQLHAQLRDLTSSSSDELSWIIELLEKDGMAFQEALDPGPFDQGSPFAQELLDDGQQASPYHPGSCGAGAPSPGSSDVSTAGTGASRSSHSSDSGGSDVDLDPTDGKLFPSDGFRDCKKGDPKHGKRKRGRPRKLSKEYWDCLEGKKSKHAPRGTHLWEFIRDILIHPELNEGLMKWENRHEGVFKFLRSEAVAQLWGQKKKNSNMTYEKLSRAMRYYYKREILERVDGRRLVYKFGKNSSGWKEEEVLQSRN
# Summary of the method: as §1
# [13] = target: ETV1 (Homo sapiens, UniProt P50549 1-477)
# ETV1, sequence (P50549 whole entry): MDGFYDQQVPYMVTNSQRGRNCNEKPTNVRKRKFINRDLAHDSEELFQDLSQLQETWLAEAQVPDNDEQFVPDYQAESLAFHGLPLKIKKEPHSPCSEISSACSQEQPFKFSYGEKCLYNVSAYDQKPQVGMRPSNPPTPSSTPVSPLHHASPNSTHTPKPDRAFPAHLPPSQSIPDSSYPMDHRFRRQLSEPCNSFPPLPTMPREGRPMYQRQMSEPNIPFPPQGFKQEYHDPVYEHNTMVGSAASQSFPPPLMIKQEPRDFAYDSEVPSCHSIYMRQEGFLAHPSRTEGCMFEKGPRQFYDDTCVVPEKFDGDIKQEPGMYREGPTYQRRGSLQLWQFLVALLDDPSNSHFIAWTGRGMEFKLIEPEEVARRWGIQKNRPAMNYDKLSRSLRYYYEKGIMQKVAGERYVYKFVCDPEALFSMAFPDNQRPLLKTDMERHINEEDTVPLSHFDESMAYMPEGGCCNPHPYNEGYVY
# Summary of the method: as §1
# [14] = target: T9, ETV3L (Homo sapiens, UniProt Q6ZN32 1-361)
# T9 sequence: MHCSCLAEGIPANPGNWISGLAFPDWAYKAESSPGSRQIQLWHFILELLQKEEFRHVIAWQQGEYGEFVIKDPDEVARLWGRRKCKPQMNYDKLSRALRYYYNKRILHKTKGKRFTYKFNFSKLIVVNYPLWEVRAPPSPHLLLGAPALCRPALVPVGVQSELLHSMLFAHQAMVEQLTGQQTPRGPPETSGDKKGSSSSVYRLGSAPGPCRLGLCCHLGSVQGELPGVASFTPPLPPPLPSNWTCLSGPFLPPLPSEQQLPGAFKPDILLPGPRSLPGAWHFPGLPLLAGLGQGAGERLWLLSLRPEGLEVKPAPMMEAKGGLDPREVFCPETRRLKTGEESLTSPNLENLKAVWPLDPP
# Summary of the method: as §1
# [15] = target: T10, ETV7 (Homo sapiens, UniProt Q9Y603 1-341)
# T10 sequence: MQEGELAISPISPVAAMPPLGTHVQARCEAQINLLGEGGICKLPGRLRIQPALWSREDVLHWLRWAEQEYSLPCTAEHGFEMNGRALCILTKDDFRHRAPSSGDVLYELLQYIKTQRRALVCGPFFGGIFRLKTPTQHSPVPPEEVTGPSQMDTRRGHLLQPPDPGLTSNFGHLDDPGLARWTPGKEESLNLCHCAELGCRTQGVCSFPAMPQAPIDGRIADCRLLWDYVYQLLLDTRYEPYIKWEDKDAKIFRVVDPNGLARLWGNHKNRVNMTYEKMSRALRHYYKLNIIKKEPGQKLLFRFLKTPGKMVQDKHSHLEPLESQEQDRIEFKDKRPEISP
# Summary of the method: as §1
# [16] = target: T11, ETV3 (Homo sapiens, UniProt P41162-2 1-143)
# T11 sequence: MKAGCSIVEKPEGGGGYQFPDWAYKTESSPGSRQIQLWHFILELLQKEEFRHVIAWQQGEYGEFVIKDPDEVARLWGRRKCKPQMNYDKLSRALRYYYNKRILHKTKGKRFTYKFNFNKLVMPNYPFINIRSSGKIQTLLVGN
# Summary of the method: as §1
# [17] = target: ETV6 (Homo sapiens, UniProt P41212 1-452)
# ETV6, sequence (P41212 whole entry): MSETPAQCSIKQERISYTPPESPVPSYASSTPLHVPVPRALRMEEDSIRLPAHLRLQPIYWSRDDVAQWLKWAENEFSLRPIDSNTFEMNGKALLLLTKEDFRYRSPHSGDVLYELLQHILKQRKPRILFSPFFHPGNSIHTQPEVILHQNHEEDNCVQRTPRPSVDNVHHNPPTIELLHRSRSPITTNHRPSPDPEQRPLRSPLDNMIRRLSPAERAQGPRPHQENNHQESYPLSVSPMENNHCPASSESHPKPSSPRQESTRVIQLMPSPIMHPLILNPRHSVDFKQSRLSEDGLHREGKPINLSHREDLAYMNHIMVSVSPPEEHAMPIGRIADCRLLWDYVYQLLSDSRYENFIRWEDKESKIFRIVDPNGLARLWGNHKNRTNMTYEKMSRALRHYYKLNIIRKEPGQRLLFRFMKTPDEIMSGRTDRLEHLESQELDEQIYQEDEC
# Summary of the method: as §1
sequence,measurement,setting,value
CGCGAT,binding signal,[1],"1.02 fold enrichment (6-mer frequency, TF over GST control)"
same,binding signal,[2],"1.07 fold enrichment (6-mer frequency, TF over GST control)"
same,binding signal,[3],"1.09 fold enrichment (6-mer frequency, TF over GST control)"
same,binding signal,[4],"1.09 fold enrichment (6-mer frequency, TF over GST control)"
same,binding signal,[5],"1.06 fold enrichment (6-mer frequency, TF over GST control)"
same,binding signal,[6],"1.09 fold enrichment (6-mer frequency, TF over GST control)"
same,binding signal,[7],"1.03 fold enrichment (6-mer frequency, TF over GST control)"
same,binding signal,[8],"1.07 fold enrichment (6-mer frequency, TF over GST control)"
same,binding signal,[9],"1.07 fold enrichment (6-mer frequency, TF over GST control)"
same,binding signal,[10],"1.22 fold enrichment (6-mer frequency, TF over GST control)"
same,binding signal,[11],"1.17 fold enrichment (6-mer frequency, TF over GST control)"
same,binding signal,[12],"1.15 fold enrichment (6-mer frequency, TF over GST control)"
same,binding signal,[13],"1.08 fold enrichment (6-mer frequency, TF over GST control)"
same,binding signal,[14],"1.06 fold enrichment (6-mer frequency, TF over GST control)"
same,binding signal,[15],"1.05 fold enrichment (6-mer frequency, TF over GST control)"
same,binding signal,[16],"1.08 fold enrichment (6-mer frequency, TF over GST control)"
same,binding signal,[17],"1.05 fold enrichment (6-mer frequency, TF over GST control)"
